# Measurements taken from the supplement of paper PMC13094657.
# Where a name gives a salt, the structure may show the parent alone. ± gives the standard deviation of the averaged measurements.
# Assays:
# MDA-MB-231 [1] = test: cell viability relative to vehicle unstimulated control (fraction); higher = more viable cells; details: pre-treatment time: 18 h then 24 h IFNg/TNF
# MDA-MB-231 [2] = test: kynurenine production, fold change vs DMSO IFNg/TNF control; higher = more kynurenine produced (less inhibition); details: pre-treatment time: 18 h then 24 h IFNg/TNF
# In short: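 In 96-well plates, MDA-MB-231 cells (7 × 10^4/well) were given 24 h to settle, pre-treated for 18 h with each natural product in 0.1% DMSO, and stimulated for 24 h with IFNγ (1 U/ml) and TNF (6.25 ng/ml) at 37°C. Supernatants were processed with trichloroacetic acid and p-dimethylaminobenzaldehyde and read at 492 nm against 0–100 μM standards. In the first screening round, kynurenine production, as fold change over same-plate cytokine-stimulated vehicle wells, was averaged over duplicate plates.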
# 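Wherever cell viability relative to vehicle unstimulated control is given: viability of the cells left after supernatant collection, read with Deep Blue dye added for 4 h, as absorbance at 570 nm minus 600 nm.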
SMILES,cell viability (MDA-MB-231 [1]),kynurenine production (MDA-MB-231 [2])
CN1[C@@H]2CC[C@H]1C[C@@H](OC(=O)C(CO)c1ccccc1)C2 (some centres undefined) [Atropine sulfate] (compound dose: 10 uM),0.996 ± 0.016,0.795 ± 0.044
C=C1[C@H](OC(=O)c2ccccc2)C[C@H]2[C@@H](/C=C(\C)C(=O)[C@@]3(OC(C)=O)C[C@H](C)[C@H](OC(=O)c4ccccc4)[C@@H]3[C@H]1OC(C)=O)C2(C)C [Euphorbia factor L2] (compound dose: 10 uM),1.07 ± 0.015,0.384 ± 0.048
C=C(CO)C(=O)O[C@H]1CC(=C)[C@@H]2C[C@H](O)C(=C)[C@@H]2[C@H]2OC(=O)C(=C)[C@@H]21 [Cynaropicrin] (compound dose: 10 uM),0.69 ± 0.16,0.0672 ± 0.056
CC(C)=CCC[C@@](C)(O)[C@H]1CC[C@]2(C)[C@@H]1[C@H](O)C[C@@H]1[C@@]3(C)CC[C@H](O)C(C)(C)[C@@H]3[C@@H](O[C@@H]3O[C@H](CO)[C@@H](O)[C@H](O)[C@H]3O)C[C@]12C [(20R)-Ginsenoside Rh1] (compound dose: 10 uM),0.9611 ± 0.0044,0.887 ± 0.031
O=C(/C=C/c1ccccc1)OC[C@H]1O[C@@H](O[C@@H]2OC=C[C@H]3[C@H](O)[C@@H]4O[C@]4(CO)[C@@H]23)[C@H](O)[C@@H](O)[C@@H]1O [Picroside I] (compound dose: 10 uM),0.9642 ± 0.0044,0.923 ± 0.05
CN1[C@@H]2CC(O)C[C@H]1[C@@H]1O[C@@H]12 (some centres undefined) [Scopine] (compound dose: 10 uM),1,0.798 ± 0.03
O=C([O-])c1ccc[n+]([C@@H]2O[C@H](CO)[C@@H](O)[C@H]2O)c1 [Nicotinic acid riboside] (compound dose: 10 uM),0.784 ± 0.36,0.364 ± 0.35
CN[C@H]1CCc2cc(OC)c(OC)c(OC)c2-c2ccc(OC)c(=O)cc21 [Demecolcine (colcemid)] (compound dose: 10 uM),0.847 ± 0.13,0.486 ± 0.099
CC(C)=CCC[C@](C)(O)[C@H]1CC[C@]2(C)[C@@H]1[C@H](O)C[C@@H]1[C@@]3(C)CC[C@H](O)C(C)(C)[C@@H]3[C@@H](O[C@@H]3O[C@H](CO)[C@@H](O)[C@H](O)[C@H]3O)C[C@]12C [Ginsenoside Rh1] (compound dose: 10 uM),0.999 ± 0.025,0.852 ± 0.15
COc1cc(C[C@H]2C(=O)OC[C@@H]2Cc2ccc3c(c2)OCO3)cc(OC)c1OC [Yatein] (compound dose: 10 uM),0.9961 ± 0.0012,0.843 ± 0.035
C[C@@H]1CC[C@@]2(OC1)O[C@H]1[C@@H](O)[C@H]3[C@@H]4CC[C@H]5C[C@@H](O[C@@H]6O[C@H](CO)[C@H](O[C@@H]7O[C@H](CO)[C@@H](O)[C@H](O[C@@H]8OC[C@@H](O)[C@H](O)[C@H]8O)[C@H]7O[C@@H]7O[C@H](CO)[C@H](O)[C@H](O[C@@H]8O[C@H](CO)[C@@H](O)[C@H](O)[C@H]8O)[C@H]7O)[C@H](O)[C@H]6O)[C@H](O)C[C@]5(C)[C@H]4CC[C@]3(C)[C@H]1[C@@H]2C [Digitonin] (compound dose: 10 uM),0.694 ± 0.021,0.617 ± 0.019
CO[C@H]1CCN2[C@@H]3C=CC4=CC(=O)O[C@]4(C3)[C@@H]2C1 [Securitinine] (compound dose: 10 uM),0.983 ± 0.035,0.734 ± 0.084
CC1=C[C@H]2[C@@]3(O)[C@H](C)[C@@H](O)[C@]4(O)[C@H]([C@@H]3C=C(CO)C[C@]2(O)C1=O)C4(C)C [Phorbol] (compound dose: 10 uM),1.02 ± 0.074,0.894 ± 0.041
CN1[C@@H]2CC[C@H]1C[C@H](O)C2 [Pseudotropine] (compound dose: 10 uM),1.052 ± 0.0024,1.14 ± 0.4
CC(=O)OC[C@]12[C@H](OC(C)=O)[C@H](OC(C)=O)[C@@H]3[C@@H](OC(C)=O)[C@@]14O[C@@]3(C)COC(=O)c1cccnc1CCC(C)C(=O)O[C@@H]([C@H](OC(=O)c1ccco1)[C@@H]2OC(C)=O)[C@]4(C)O (some centres undefined) [Wilforgine] (compound dose: 10 uM),1.02 ± 0.14,1.04 ± 0.077
C[C@@]12C[C@@H](c3ccoc3)OC(=O)[C@@H]1CC[C@]1(C)[C@H]2[C@@H]2C=C[C@@]1(O)C(=O)O2 [Columbin] (compound dose: 10 uM),0.9915 ± 0.0091,0.882 ± 0.2
C/C=C(/C)C(=O)O[C@H]1[C@@H]2[C@H](C)C(=O)O[C@@H]2C[C@@H](C)[C@@H]2C=CC(=O)[C@]21C [Brevilin A] (compound dose: 10 uM),0.75 ± 0.035,0.132 ± 0.017
C=C1CC[C@H]2[C@@H](/C=C(\C)C(=O)[C@@]3(OC(C)=O)C[C@H](C)[C@H](OC(=O)Cc4ccccc4)[C@@H]3[C@H]1OC(C)=O)C2(C)C [Deoxy euphorbia factor L1] (compound dose: 10 uM),1.07 ± 0.074,0.9513 ± 0.0042
CC1=C2[C@H]3OC(=O)[C@@H](C)[C@@H]3CC[C@@]2(C)C=CC1=O [Santonin] (compound dose: 10 uM),0.9716 ± 0.0046,1.02 ± 0.023
COc1cc([C@@H]2c3cc4c(cc3C[C@H]3COC(=O)[C@@H]32)OCO4)cc(OC)c1OC [4-deoxypodophyllotoxin] (compound dose: 10 uM),0.814 ± 0.042,0.623 ± 0.19
CC(=O)OC(C)(C)/C=C/C(=O)[C@](C)(O)[C@H]1[C@H](O)C[C@@]2(C)[C@@H]3CC=C4[C@@H](C=C(O)C(=O)C4(C)C)[C@]3(C)C(=O)C[C@]12C [Cucurbitacin E] (compound dose: 10 uM),0.52 ± 0.0012,0.19 ± 0.034
COc1cc(C2OCC3C(c4cc(OC)c(O[C@@H]5O[C@H](CO)[C@@H](O)[C@H](O)[C@H]5O)c(OC)c4)OCC23)cc(OC)c1O[C@H]1O[C@@H](CO)[C@H](O)[C@@H](O)[C@@H]1O (some centres undefined) [Eleutheroside E] (compound dose: 10 uM),0.947 ± 0.033,0.784 ± 0.071
CC(C)(C)[C@]1(O)CC2OC(=O)CC23C(=O)OC2OC(=O)[C@H](O)C231 (some centres undefined) [Bilobalide] (compound dose: 10 uM),1.01 ± 0.015,0.774 ± 0.031
CN1[C@@H]2C[C@@H](OC(=O)[C@H](CO)c3ccccc3)C[C@H]1[C@@H]1O[C@@H]12 [Scopolamine hydrobromide] (compound dose: 10 uM),0.983 ± 0.025,0.811 ± 0.067
CN1[C@@H]2CC[C@H]1C[C@@H](OC(=O)[C@H](CO)c1ccccc1)C2 [Hyoscyamine hydrobromide] (compound dose: 10 uM),1.03 ± 0.024,0.743 ± 0.061
COc1cc2c3c(c1OC)-c1ccccc1C[C@H]3N(C)CC2 [Nuciferine] (compound dose: 10 uM),1.05 ± 0.051,1.1 ± 0.08
CC(=O)O[C@@H]1[C@H]2[C@@H](OC(=O)Cc3ccccc3)[C@@H](C)C[C@]2(OC(C)=O)C(=O)/C(C)=C/[C@@H]2[C@H](CC[C@]13CO3)C2(C)C [Euphorbia factor L1] (compound dose: 10 uM),1.12,1.07 ± 0.11
